Bioassay records as filed in PubChem BioAssay.
An excerpt weighted towards active compounds, which were near 3.2% of everything screened.
ERAP1 HTS inh: blocks human ERAP1 aminopeptidase activity; Q9NZ08; recombinant ERAP1, Leu-AMC fluorescence, 60 min; inhibition, % at 10.7 µM; actives 0.15% (n = 340,000); AID 652197;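 active = mean replicate inhibition of at least 30%, or all replicates individually reaching that 30% level; inactive = mean below 30% and not every replicate reaching it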
Target sequence (Q9NZ08 whole entry, looked up): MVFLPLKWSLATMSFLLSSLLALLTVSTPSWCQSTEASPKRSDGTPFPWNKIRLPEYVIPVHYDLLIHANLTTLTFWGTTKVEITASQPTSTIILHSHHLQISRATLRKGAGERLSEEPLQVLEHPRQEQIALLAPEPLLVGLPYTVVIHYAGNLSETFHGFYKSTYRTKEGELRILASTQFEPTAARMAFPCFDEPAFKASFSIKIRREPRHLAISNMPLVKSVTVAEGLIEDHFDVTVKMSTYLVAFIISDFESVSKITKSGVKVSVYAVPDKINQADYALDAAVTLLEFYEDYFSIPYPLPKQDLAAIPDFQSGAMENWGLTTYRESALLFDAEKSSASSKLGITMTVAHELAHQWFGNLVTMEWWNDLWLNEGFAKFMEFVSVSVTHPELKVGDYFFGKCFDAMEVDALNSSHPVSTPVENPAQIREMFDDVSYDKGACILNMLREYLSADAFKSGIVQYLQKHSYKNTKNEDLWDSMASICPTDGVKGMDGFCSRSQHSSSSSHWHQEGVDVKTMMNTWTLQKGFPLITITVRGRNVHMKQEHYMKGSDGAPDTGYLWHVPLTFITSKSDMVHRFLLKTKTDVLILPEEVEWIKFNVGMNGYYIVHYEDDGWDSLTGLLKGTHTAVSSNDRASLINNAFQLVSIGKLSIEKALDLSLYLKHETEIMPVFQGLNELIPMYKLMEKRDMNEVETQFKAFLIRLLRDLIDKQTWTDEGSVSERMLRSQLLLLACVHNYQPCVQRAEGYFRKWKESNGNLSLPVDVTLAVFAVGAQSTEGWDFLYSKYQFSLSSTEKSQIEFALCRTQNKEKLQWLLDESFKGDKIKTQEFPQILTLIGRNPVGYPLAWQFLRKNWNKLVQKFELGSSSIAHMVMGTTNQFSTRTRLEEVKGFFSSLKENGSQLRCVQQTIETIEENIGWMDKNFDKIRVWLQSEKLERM
PGC1a acetyl inh: PGC1a acetylation modulation, inhibitor mode. inhibition, % at 15.6 µM. actives 0.17% (n = 350,000). AID 651687. U2OS PGC1a acetylation, AlphaScreen anti-acetyl-lysine; with virally co-expressed GCN5 acetyltransferase;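 active = every replicate shows inhibition of at least 40%; inconclusive = mean inhibition at least 40% but some replicate below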
CaV13 FRET inh: Disruptors of the CACNA1D IQ motif to Ca2+-dependent inactivation inhibitor domain association, primary screening, Förster resonance energy transfer in intact living …. actives 0.098% (n = 340,000). AID 743397. HEK cells, CFP/YFP FRET ICDI-IQ, plate reader, 10 min; percent FRET-ratio fall versus neutral wells. inhibition, % at 12.3 µM;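 active = mean replicate inhibition of at least 30% and at least 1% of replicates passing that level; inconclusive = only one of the two criteria is met; inactive = neither criterion is met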
GSIS activator: GLuc luminescence reporter in INS-1E cells, primary screen for activators of glucose-dependent secretion of insulin; AID 743287; activation, % at 16.6 µM; actives 0.61% (n = 370,000); INS-1E GLuc reporter insulin secretion, 2-3 h;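 active = lowest replicate activation of at least 40%, so every replicate reaches that level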
Ecoli rRNA inh: selective bacterial rRNA inhibition in E. coli | E. coli WT GFP vs humanized-ribosome RFP mutants, fluorescence, 24 h; hits give low values; DMSO median 0, no signal -100 | GFP signal change (wild-type ribosome), % (no concentration beside the values) | actives 1.6% (n = 350,000);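 active = significant combined selectivity score with lowered wild-type GFP, culture density cut under 30%, mutant RFP and density less affected; inactive = any of these conditions unmet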
DENV2 CPE rescue: inhibitors of DENV2 cytopathic effect | DENV2-infected cells, cytopathic effect rescue, plate reader | CPE inhibition, % at 9.99 µM | actives 1.7% (n = 350,000) | AID 651640; in the data active = CPE inhibition above about 20%, passing the limit was not always enough; inconclusive = no clear call, values can overlap the other calls; tested in BHK-21 cells
Each line names hits and unclear results; the compound was inactive in the other large screens; ! = not confirmed by another sample.

O=C(Nc1ccccc1Cl)c1cnccn1	none (no result: ERAP1 HTS inh, GSIS activator, Ecoli rRNA inh, DENV2 CPE rescue)
O=C(C[C@H]1CC[C@@H]2[C@H](COC[C@@H](O)CN2Cc2ccc(Cl)cc2)O1)NCCc1ccccc1	Ecoli rRNA inh -21.2!
CS(=O)(=O)c1ccc(S(=O)(=O)NCC2CCN(C(=O)C(=O)c3cc4ccccc4o3)CC2)cc1	none (no result: PGC1a acetyl inh)
COc1ccc(Nc2nc(NCc3ccco3)nc(N/N=C/c3ccccc3F)n2)cc1	Ecoli rRNA inh -27
COC(=O)C(C)Oc1cc(OC(C)C(=O)OC)c2c(-c3ccccc3)cc(=O)oc2c1 (stereo unspecified)	Ecoli rRNA inh -24.0 (no result: PGC1a acetyl inh)
CCC(=O)N1CC[C@@H]2[C@H](CO)Nc3ccc(-c4cccc(C#N)c4)cc3[C@@H]21	DENV2 CPE rescue 137 (no result: ERAP1 HTS inh, CaV13 FRET inh)
O=C(O)c1c(NC(=O)N2CCOCC2)sc2c1CCCC2	GSIS activator 62.3 (no result: PGC1a acetyl inh)
CC(=O)NC(c1cc(Cl)c2cccnc2c1O)C(C)C (stereo unspecified)	DENV2 CPE rescue 42
O=C(COc1ccccc1Cl)Nc1cccc(S(=O)(=O)N2CCCC2)c1	Ecoli rRNA inh -34
O=C1OC[C@H]2CCCN2C(=O)[C@@H](CC(=O)N(CCO)Cc2ccccc2)C/C=C\C[C@H]1Cc1ccc(F)cc1	DENV2 CPE rescue inconclusive
Nc1nnc(CC(=O)N/N=C/c2ccccc2OCc2ccc(F)cc2)s1	PGC1a acetyl inh 61.0 (no result: ERAP1 HTS inh)
C[C@@H]1CCCCO[C@H](CN(C)C(=O)c2ccccc2)[C@@H](C)CN([C@@H](C)CO)C(=O)c2cc(NC(=O)Nc3ccc4c(c3)OCO4)ccc2O1	DENV2 CPE rescue 22 (no result: CaV13 FRET inh)
C=CCC[C@@H](Cc1ccc(F)cc1)C(=O)OC[C@@H](C)NC(=O)[C@@H](CC=C)CC(=O)N[C@H](CO)Cc1ccccc1	none
C#CCOCCOCCOCCNc1nc(OC)nc(N2CCN(C(=O)[C@H](CCC(=O)O)n3cc(C(N)CO)nn3)CC2)n1 (stereo partly specified)	DENV2 CPE rescue 23 (no result: ERAP1 HTS inh)
Cc1nc2ccccc2n2c(-c3ccccc3)c3c(=O)n(C)c(=O)n(C)c3c12	Ecoli rRNA inh -34.0 (no result: DENV2 CPE rescue)
COc1cccc(S(=O)(=O)N(C)C[C@H]2Oc3cc(C#CCC(C)C)ccc3S(=O)(=O)N([C@@H](C)CO)C[C@H]2C)c1	DENV2 CPE rescue 44 (no result: CaV13 FRET inh)
CCOc1ncccc1C(=O)OCC(=O)NCCc1ccc(S(N)(=O)=O)cc1	GSIS activator 40.2 (no result: PGC1a acetyl inh)
O=C(N/N=C/c1c[nH]c2ccc(Br)cc12)c1ccc2c(c1)OCO2	Ecoli rRNA inh -30.3
COCC(=O)N1C[C@@H](C)[C@H](OC)CN(C)C(=O)c2cc(NC(=O)NC(C)C)ccc2OC[C@H]1C	none (no result: CaV13 FRET inh)
C[C@H](CO)N1C[C@H](C)[C@H](CN(C)C(=O)Nc2ccc(C(F)(F)F)cc2)OCc2cnnn2CCCC1=O	Ecoli rRNA inh -11.3!
CN(C)C(=O)c1ccc(NC(=O)COc2cccc(Oc3ccccc3)c2)cc1	Ecoli rRNA inh -27 (no result: PGC1a acetyl inh)
CCOc1ccc(CCNC(=O)COC(=O)Cn2cnc3c2c(=O)n(C)c(=O)n3C)cc1OCC	ERAP1 HTS inh 47.8 (no result: PGC1a acetyl inh)
COc1cccc(-c2ccc3c(c2)[C@H]2[C@H](CCN2S(=O)(=O)c2cn(C)cn2)[C@@H](CO)N3)c1	DENV2 CPE rescue 98.4 (no result: CaV13 FRET inh)
C[C@@H]1CN([C@@H](C)CO)C(=O)CCCn2nncc2CO[C@H]1CN(C)Cc1ccccc1	GSIS activator 40.9!
O=C(Cn1c(=O)oc2cc(S(=O)(=O)N3CCCCC3)ccc21)N1CCCCC1	none (no result: PGC1a acetyl inh)
C[C@@H]1CN([C@H](C)CO)C(=O)c2cc(NC(=O)c3ccncc3)ccc2O[C@@H](C)CCCCO[C@H]1CN(C)C(=O)Nc1ccc(F)cc1	DENV2 CPE rescue 26.4 (no result: CaV13 FRET inh)
O=c1c2ccccc2nc(COc2ccccc2)n1/N=C/c1ccc(O)c(O)c1	Ecoli rRNA inh -30.6 (no result: DENV2 CPE rescue)
COc1cccc(NC(=O)N2CC3(C2)[C@H](c2ccccc2)[C@@H](CO)N3C(=O)C2CC2)c1	none (no result: CaV13 FRET inh)
Cc1ccc(S(=O)(=O)N[C@@H]2CCCN(Cc3ccc(OCCO)cc3)C2)cc1	none (no result: PGC1a acetyl inh, CaV13 FRET inh, GSIS activator, Ecoli rRNA inh)
C[C@H](CO)N1C[C@H](C)[C@@H](CN(C)C(=O)c2cnccn2)Oc2ncc(C#CCC3CCCC3)cc2C1=O	DENV2 CPE rescue 36.1 (no result: CaV13 FRET inh)
Cn1c(C(=O)NCCN2CCOCC2)cc2c(=O)n3ccccc3nc21	none (no result: PGC1a acetyl inh)
O=C(CN1CCCCC1)Nc1nc(-c2ccc(F)c(F)c2)cs1	none
C[C@H]1CN([C@@H](C)CO)C(=O)c2cc(NC(=O)Cc3ccccc3)ccc2O[C@H]1CN(C)CC1CC1	none (no result: PGC1a acetyl inh, CaV13 FRET inh)
CCCCOC(=O)Cn1c(=O)n(CC(=O)OCCCC)c2ccccc21	none (no result: ERAP1 HTS inh, CaV13 FRET inh, Ecoli rRNA inh, DENV2 CPE rescue)
CN(C)c1ccc(CNS(=O)(=O)c2ccc3c(c2)C(C)(C)C(=O)N3C)cc1	DENV2 CPE rescue 48.5
O=C(CC1S/C(=N/N=C/c2c[nH]c3ccc(OCc4ccccc4)cc23)NC1=O)Nc1ccccc1 (stereo unspecified)	none (no result: ERAP1 HTS inh, PGC1a acetyl inh, Ecoli rRNA inh, DENV2 CPE rescue)
O=C(CCNS(=O)(=O)c1ccccc1C(F)(F)F)N1CCN(C(c2ccccc2)c2ccccc2)CC1	DENV2 CPE rescue 92 (no result: CaV13 FRET inh)
COc1ccc([Si](C)(C)[C@H]2[C@H](CCO)O[C@@]3(C(=O)N(Cc4ccccc4)c4ccc(N5CCOC5=O)cc43)[C@@H]2C)cc1	DENV2 CPE rescue 20 (no result: CaV13 FRET inh, GSIS activator, Ecoli rRNA inh)
C[C@H]1CN([C@@H](C)CO)C(=O)Cc2cc(NC(=O)Nc3ccc4c(c3)OCO4)ccc2O[C@H]1CN(C)C(=O)Nc1ccc(F)cc1	none (no result: ERAP1 HTS inh, CaV13 FRET inh)
COc1ccc(OC)c(NC(=O)c2sc3nc(Cc4ccccc4)cc(C(F)(F)F)c3c2N)c1	none (no result: ERAP1 HTS inh, Ecoli rRNA inh, DENV2 CPE rescue)
Cc1cc(NC(=O)CCCC(=O)Nc2ccc(F)cc2)no1	none (no result: ERAP1 HTS inh, GSIS activator, Ecoli rRNA inh, DENV2 CPE rescue)
CN1CCN(C(=O)C[C@H]2C[C@@H]3c4cc(NC(=O)C5CCOCC5)ccc4O[C@@H]3[C@@H](CO)O2)CC1	none (no result: CaV13 FRET inh)
CCCCNc1ccc2c(c1)OC[C@@H](CC(C)C)NS2(=O)=O	none (no result: PGC1a acetyl inh)
COc1ccc(S(=O)(=O)Nc2ccc3c(c2)CC(=O)N([C@@H](C)CO)C[C@H](C)[C@H](CN(C)CC2CC2)O3)cc1	none (no result: ERAP1 HTS inh, CaV13 FRET inh, DENV2 CPE rescue)
C#CCN(Cc1cccc(F)c1)C(=O)c1nnc2c3ccccc3n(S(=O)(=O)c3ccc(C)cc3)c2n1	none (no result: PGC1a acetyl inh)
O=C(C[C@@H]1C[C@@H]2c3cc(NC(=O)C4CCC4)ccc3O[C@@H]2[C@@H](CO)O1)NCc1ccc(-c2ccccc2)cc1	PGC1a acetyl inh 79.9 (no result: CaV13 FRET inh)
Nc1[nH]c(C(=O)c2ccc(Br)cc2)c(-c2ccc(Br)cc2)c1C(=O)NCCc1c[nH]c2ccccc12	none (no result: PGC1a acetyl inh)
COc1cccc(NC(=O)Nc2cccn(Cc3ccc(C)cc3)c2=O)c1	Ecoli rRNA inh -29 (no result: PGC1a acetyl inh)
C[C@@H]1CN([C@@H](C)CO)C(=O)c2cc(C#CC(C)(C)O)cnc2O[C@@H]1CN(C)C(=O)C1CCCCC1	none (no result: ERAP1 HTS inh, CaV13 FRET inh, DENV2 CPE rescue)
Cc1ccccc1OCCCCN1CCCCC1	DENV2 CPE rescue 33.9 (no result: GSIS activator)
N#C[C@@H]1[C@@H](c2ccccc2C2=CCCCC2)[C@@H](CO)N1C(=O)CN1CCOCC1	DENV2 CPE rescue 30 (no result: CaV13 FRET inh)
C[C@@H]1CN([C@@H](C)CO)C(=O)Cc2cc(NC(=O)Cn3cnnn3)ccc2O[C@H]1CN(C)Cc1ccc(C(=O)O)cc1	none (no result: CaV13 FRET inh)
COc1ccc(/C=N/Nc2nc3ccccc3[nH]2)c(OC)c1OC	PGC1a acetyl inh inconclusive, Ecoli rRNA inh -27
CC(C)(C)[C@H]1C=C(C(=O)N2CCCCCCC2)O[C@@H](OCc2ccc(CO)cc2)C1	DENV2 CPE rescue 29 (no result: CaV13 FRET inh, GSIS activator, Ecoli rRNA inh)
